# Laboratory results published in PubChem BioAssay (EPA / NIEHS).
# Where “and” joins values, the source holds several entries; their conditions need not be identical. Identical values can stand only once. Results filed as inconclusive are left out. Calls of active or inactive are those of the source. The calls were made as follows, unless noted: active = hit-call score of the fitted dose curve at least 0.9, where 1 is the maximum; inactive = score below 0.9.
# Tests used:
# [1] = biological target: Glucocorticoid receptor (Homo sapiens) (UniProt P04150); assay: ATG_GR_TRANS: Attagene TRANS-FACTORIAL HepG2 Assay for human Glucocorticoid Receptor (GR) (AID 2282978; active = hit-call score of the fitted dose curve at least 0.9, where 1 is the maximum;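 also: activators score as hits since higher reporter transcript over DMSO is fitted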); settings: HepG2 Attagene TRANS GR reporter, mRNA transcription
# Chain of Glucocorticoid receptor (Homo sapiens) (P04150 whole entry, looked up, the tested form may be a part): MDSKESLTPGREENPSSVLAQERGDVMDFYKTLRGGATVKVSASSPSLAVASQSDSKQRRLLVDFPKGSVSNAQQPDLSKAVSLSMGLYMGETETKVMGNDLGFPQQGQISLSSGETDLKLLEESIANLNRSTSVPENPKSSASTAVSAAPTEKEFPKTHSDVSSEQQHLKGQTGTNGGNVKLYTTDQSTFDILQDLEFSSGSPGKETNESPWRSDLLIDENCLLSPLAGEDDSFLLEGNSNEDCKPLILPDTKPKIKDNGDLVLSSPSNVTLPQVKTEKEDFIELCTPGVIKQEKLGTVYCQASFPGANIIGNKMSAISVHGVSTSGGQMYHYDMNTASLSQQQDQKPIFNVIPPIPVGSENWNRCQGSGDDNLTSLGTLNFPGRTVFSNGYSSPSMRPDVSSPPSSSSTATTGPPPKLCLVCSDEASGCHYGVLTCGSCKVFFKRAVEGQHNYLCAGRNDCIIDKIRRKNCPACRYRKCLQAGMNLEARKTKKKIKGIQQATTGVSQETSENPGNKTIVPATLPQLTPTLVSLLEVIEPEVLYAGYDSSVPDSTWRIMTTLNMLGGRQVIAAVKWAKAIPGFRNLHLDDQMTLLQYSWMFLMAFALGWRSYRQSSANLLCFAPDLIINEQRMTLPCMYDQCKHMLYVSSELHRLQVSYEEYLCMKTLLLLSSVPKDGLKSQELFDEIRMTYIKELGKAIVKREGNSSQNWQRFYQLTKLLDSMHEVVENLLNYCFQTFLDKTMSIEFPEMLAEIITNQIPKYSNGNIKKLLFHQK
# Procedure, shortened: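 Measurement of GAL4-UAS-driven reporter mRNA in human HepG2 liver cells 24 h post-dosing, using RT-PCR with fluorescent labelling and capillary electrophoresis; the transfected constructs report exogenous NR-GAL4 chimera activity, fitted upward against DMSO.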
# [2] = biological target: Bile acid receptor (Homo sapiens) (UniProt Q96RI1); assay: ATG_FXR_TRANS: Attagene TRANS-FACTORIAL HepG2 Assay for Farnesoid X Receptor (FXR) (AID 2282979; active = hit-call score of the fitted dose curve at least 0.9, where 1 is the maximum;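 also: hits raise reporter mRNA above DMSO so AC50 marks FXR activation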); settings: HepG2 Attagene TRANS FXR-GAL4 reporter transcription
# Procedure, shortened: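 HepG2 cells were transiently transfected with GAL4-UAS reporters driven by chimeric NR-Gal4 proteins and dosed for 24 h. Reporter mRNA was quantified by RT-PCR, fluorescent labelling, HpaI digestion and capillary electrophoresis, with gain of signal scored versus DMSO.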
# [3] = biological target: Oxysterols receptor LXR-alpha (Homo sapiens) (UniProt Q13133); assay: ATG_LXRa_TRANS: Attagene TRANS-FACTORIAL HepG2 Assay for human Liver X Receptor alpha (LXRa) (AID 2282980; active = hit-call score of the fitted dose curve at least 0.9, where 1 is the maximum); settings: HepG2 Attagene TRANS reporter, LXRa transactivation
# Chain of Oxysterols receptor LXR-alpha (Homo sapiens) (Q13133 whole entry, looked up, the tested form may be a part): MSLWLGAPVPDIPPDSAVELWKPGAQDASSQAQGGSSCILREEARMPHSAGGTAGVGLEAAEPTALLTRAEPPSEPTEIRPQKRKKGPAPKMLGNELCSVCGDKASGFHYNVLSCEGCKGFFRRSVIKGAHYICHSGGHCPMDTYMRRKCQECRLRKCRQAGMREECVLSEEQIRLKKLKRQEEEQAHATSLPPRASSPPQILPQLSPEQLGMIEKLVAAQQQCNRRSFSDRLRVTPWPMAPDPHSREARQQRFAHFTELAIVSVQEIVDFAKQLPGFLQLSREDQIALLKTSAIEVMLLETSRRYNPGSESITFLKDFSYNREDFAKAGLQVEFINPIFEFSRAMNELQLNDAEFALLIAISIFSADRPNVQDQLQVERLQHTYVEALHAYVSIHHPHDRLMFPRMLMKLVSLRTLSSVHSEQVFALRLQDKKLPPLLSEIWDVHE
# Procedure, shortened: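 HepG2 cells transiently transfected with GAL4-UAS reporter units for chimeric NR-Gal4 proteins, exposed to chemicals for 24 h. Reporter mRNA quantified by RT-PCR and capillary electrophoresis; gain of signal fitted relative to DMSO.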
# [4] = biological target: Oxysterols receptor LXR-beta (Homo sapiens) (UniProt P55055); assay: ATG_LXRb_TRANS: Attagene TRANS-FACTORIAL HepG2 Assay for human Liver X Receptor beta (LXRb) (AID 2282981; active = hit-call score of the fitted dose curve at least 0.9, where 1 is the maximum); settings: HepG2 Attagene TRANS GAL4-LXRb reporter, mRNA
# Chain of Oxysterols receptor LXR-beta (Homo sapiens) (P55055 whole entry, looked up, the tested form may be a part): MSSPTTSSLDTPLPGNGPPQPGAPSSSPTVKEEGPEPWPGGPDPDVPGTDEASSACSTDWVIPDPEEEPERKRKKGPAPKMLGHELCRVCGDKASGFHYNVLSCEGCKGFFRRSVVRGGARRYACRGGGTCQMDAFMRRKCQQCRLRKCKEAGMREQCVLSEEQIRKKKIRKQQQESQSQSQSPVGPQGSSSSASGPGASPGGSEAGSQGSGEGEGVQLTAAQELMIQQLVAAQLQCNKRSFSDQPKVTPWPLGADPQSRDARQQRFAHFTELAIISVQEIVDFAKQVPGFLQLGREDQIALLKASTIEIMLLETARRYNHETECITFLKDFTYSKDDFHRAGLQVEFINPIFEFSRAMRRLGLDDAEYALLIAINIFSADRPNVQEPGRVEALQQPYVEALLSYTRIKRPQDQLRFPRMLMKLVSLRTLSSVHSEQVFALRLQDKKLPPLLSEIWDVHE
# Procedure, shortened: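 HepG2 cells transiently transfected with GAL4-UAS reporter units for chimeric NR-Gal4 proteins, dosed for 24 h. Reporter transcripts measured by RT-PCR and capillary electrophoresis; gain-of-signal fitting relative to DMSO.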
# [5] = ATG_M_32_TRANS: Attagene TRANS-FACTORIAL HepG2 Assay for M32 Transcription Factor (Internal Marker) (AID 2282984; active = hit-call score of the fitted dose curve at least 0.9, where 1 is the maximum;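 also: transcript level of a background control reporter unit measured by RT-PCR and capillary electrophoresis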); settings: HepG2 Attagene TRANS M32 internal marker reporter
# Procedure, shortened: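 HepG2 cells transiently transfected with GAL4-UAS reporter units, dosed for 24 hours. Reporter mRNA quantified by RT-PCR, 6-FAM labelling, HpaI digestion and capillary electrophoresis; internal-marker signal fitted upward relative to DMSO.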
# [6] = biological target: Nuclear receptor subfamily 4 group A member 2 (Homo sapiens) (UniProt P43354); assay: ATG_NURR1_TRANS: Attagene TRANS-FACTORIAL HepG2 Assay for human Nuclear Receptor Related Protein 1 (NURR1) (AID 2282985; active = hit-call score of the fitted dose curve at least 0.9, where 1 is the maximum); settings: HepG2 Attagene TRANS reporter, mRNA readout
# Chain of Nuclear receptor subfamily 4 group A member 2 (Homo sapiens) (P43354 whole entry, looked up, the tested form may be a part): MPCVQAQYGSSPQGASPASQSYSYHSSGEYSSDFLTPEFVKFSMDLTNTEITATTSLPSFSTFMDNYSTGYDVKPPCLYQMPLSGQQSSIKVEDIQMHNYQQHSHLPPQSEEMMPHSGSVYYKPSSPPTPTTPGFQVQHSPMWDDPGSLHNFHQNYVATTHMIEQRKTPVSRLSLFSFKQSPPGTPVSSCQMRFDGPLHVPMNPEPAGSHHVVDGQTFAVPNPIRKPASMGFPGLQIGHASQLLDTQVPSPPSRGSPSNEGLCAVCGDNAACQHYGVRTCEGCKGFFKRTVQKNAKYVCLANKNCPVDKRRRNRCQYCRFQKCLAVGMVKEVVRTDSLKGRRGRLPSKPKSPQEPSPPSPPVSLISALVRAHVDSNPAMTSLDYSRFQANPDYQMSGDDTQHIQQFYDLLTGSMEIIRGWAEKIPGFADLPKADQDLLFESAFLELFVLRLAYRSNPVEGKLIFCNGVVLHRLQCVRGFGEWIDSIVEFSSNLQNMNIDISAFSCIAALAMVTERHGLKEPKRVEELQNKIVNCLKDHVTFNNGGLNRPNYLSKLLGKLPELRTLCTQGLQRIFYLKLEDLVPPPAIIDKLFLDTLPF
# Procedure, shortened: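 HepG2 cells transiently transfected with NURR1-Gal4 chimera and GAL4-UAS reporter units; after 24 hr compound exposure, reporter mRNA quantified by RT-PCR and capillary electrophoresis; gain of signal fitted against DMSO.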
# [7] = biological target: Transcriptional activator Myb (Homo sapiens) (UniProt P10242); assay: ATG_Myb_CIS: Attagene CIS-FACTORIAL HepG2 Assay for human Myeloblastosis (Myb) Proto-Oncogene Transcription Factor (AID 2282986); settings: HepG2 Attagene CIS-FACTORIAL Myb reporter transcription; actives raise or lower the signal
# Chain of Transcriptional activator Myb (Homo sapiens) (P10242 whole entry, looked up): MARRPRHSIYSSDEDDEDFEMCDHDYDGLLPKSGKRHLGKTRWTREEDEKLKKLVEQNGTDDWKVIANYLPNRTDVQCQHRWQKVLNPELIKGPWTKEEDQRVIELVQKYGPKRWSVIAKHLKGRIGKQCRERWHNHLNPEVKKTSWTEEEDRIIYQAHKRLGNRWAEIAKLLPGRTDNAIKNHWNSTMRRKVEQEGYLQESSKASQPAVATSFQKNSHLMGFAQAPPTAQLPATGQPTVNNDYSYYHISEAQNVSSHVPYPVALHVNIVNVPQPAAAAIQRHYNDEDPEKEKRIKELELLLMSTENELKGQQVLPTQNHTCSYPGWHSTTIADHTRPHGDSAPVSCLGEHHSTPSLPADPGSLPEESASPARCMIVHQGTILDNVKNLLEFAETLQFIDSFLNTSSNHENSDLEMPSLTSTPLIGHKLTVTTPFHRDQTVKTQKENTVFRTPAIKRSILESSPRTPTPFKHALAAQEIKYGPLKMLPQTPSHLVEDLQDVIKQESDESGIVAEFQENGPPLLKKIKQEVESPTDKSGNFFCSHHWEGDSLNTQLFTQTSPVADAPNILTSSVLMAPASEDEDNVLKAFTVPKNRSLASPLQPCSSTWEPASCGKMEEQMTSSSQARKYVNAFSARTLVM
# Procedure, shortened: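 Fluorescence signals from capillary electrophoresis of RT-PCR-amplified reporter cDNA give the read-out. Cells: HepG2 transfected with multiple cis-regulated reporter units. Exposure lasts 24 hours; DMSO defines baseline for gain or loss of signal.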
# [8] = biological target: Nuclear respiratory factor 1 (Homo sapiens) (UniProt Q16656); assay: ATG_NRF1_CIS: Attagene CIS-FACTORIAL HepG2 Assay for human Nuclear Respiratory Factor 1 (NRF1) Orphan Gene (AID 2282987); settings: HepG2 NRF1 cis-element reporter, Attagene multiplex; actives raise or lower the signal
# Chain of Nuclear respiratory factor 1 (Homo sapiens) (Q16656 whole entry, looked up): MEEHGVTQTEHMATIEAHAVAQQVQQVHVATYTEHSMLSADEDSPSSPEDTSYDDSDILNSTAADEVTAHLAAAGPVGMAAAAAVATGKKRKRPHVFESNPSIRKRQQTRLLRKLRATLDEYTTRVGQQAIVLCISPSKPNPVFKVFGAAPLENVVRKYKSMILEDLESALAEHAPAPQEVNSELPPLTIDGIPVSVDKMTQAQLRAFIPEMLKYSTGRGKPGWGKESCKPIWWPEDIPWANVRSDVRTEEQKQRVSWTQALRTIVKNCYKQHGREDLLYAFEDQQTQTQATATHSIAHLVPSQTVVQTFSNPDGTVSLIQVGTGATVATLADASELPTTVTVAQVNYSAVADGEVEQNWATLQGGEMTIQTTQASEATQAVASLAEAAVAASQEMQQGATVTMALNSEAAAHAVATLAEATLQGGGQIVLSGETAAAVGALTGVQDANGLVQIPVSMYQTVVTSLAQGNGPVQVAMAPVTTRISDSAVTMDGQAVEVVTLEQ
# Procedure, shortened: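 Transcriptional reporter readout, one component of a 52-endpoint multiplexed HepG2 panel. Exposure 24 h; mRNA detected via RT-PCR and fluorescent capillary electrophoresis; fitting in both directions against DMSO.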
# [9] = ATG_NFI_CIS: Attagene CIS-FACTORIAL HepG2 Assay for human Nuclear Factor I (NFI) (AID 2282989); settings: HepG2 cis-regulatory reporter, NFI response element transcription; actives raise or lower the signal
# Procedure, shortened: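 After transient transfection of HepG2 with cis-promoter reporter constructs and 24 h dosing, RNA is reverse-transcribed, amplified, 6-FAM end-labelled and HpaI-digested before capillary analysis. Bidirectional curve fitting against DMSO.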
# [10] = biological target: Myc proto-oncogene protein (Homo sapiens) (UniProt P01106); assay: ATG_Myc_CIS: Attagene CIS-FACTORIAL HepG2 Assay for human Myelocytomatosis (Myc) Proto-Oncogene Transcription Factor (AID 2282990); settings: HepG2, Attagene cis-reporter transcription factor activity; actives raise or lower the signal
# Chain of Myc proto-oncogene protein (Homo sapiens) (P01106 whole entry, looked up, the tested form may be a part): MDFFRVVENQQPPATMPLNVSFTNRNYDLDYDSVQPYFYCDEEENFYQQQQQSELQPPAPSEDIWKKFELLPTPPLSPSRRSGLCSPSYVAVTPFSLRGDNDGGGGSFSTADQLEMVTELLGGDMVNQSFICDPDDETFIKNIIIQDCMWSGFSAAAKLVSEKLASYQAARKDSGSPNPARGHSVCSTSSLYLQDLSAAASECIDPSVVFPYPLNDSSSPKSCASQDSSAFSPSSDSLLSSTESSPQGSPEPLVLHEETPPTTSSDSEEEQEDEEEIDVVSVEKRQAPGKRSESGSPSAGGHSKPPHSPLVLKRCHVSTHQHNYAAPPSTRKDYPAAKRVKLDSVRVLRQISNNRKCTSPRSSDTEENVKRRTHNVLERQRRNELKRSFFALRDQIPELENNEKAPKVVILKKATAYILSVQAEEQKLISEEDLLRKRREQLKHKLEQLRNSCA
# Procedure, shortened: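 Read-out: fluorescent reporter mRNA fragments resolved by capillary electrophoresis after RT-PCR. Human HepG2 liver cells carried transfected cis-element reporter units and were dosed for 24 h. Gain or loss of signal fitted relative to DMSO baseline.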
# [11] = ATG_NF_kB_CIS: Attagene CIS-FACTORIAL HepG2 Assay for human Nuclear Factor Kappa B (NF-kB) (AID 2282991); settings: HepG2 Attagene cis-factorial NF-kB reporter mRNA; actives raise or lower the signal
# Procedure, shortened: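 HepG2, transient multi-reporter transfection, cis promoter elements (endogenous TFs). 24 h exposure. Total RNA → RT → PCR → 6-FAM label → HpaI → CE. Gain/loss vs DMSO.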
# [12] = ATG_NRF2_ARE_CIS: Attagene CIS-FACTORIAL HepG2 Assay for human Nuclear Factor Erythroid 2 Related Factor 2 (NFR2) response to Antioxidant Response Elements (ARE) (AID 2282992); settings: HepG2 Attagene ARE/NRF2 reporter, transcription factor activity; actives raise or lower the signal
# Procedure, shortened: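 HepG2 cells transiently transfected with multiplexed cis-regulated reporter transcription units measure endogenous transcription factor activity. Reporter mRNA at 24 h is quantified by RT-PCR, fluorescent labelling and capillary electrophoresis, with bidirectional fitting relative to DMSO.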
# [13] = ATG_Oct_MLP_CIS: Attagene CIS-FACTORIAL HepG2 Assay for human Octamer-Binding Transcription Factor (Oct) (AID 2282993); settings: HepG2 Attagene cis-factorial Oct reporter, mRNA; actives raise or lower the signal
# Procedure, shortened: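 Cells of the HepG2 line express promoter-controlled reporter sequences whose mRNA levels, after 24 h treatment, are measured by RT-PCR and capillary electrophoresis. Increases and decreases are scored relative to DMSO.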
# [14] = biological target: Cellular tumor antigen p53 (Homo sapiens) (UniProt P04637); assay: ATG_p53_CIS: Attagene CIS-FACTORIAL HepG2 Assay for human p53 Transcription Factor (AID 2282994); settings: HepG2 p53 cis-element reporter, Attagene mRNA; actives raise or lower the signal
# Chain of Cellular tumor antigen p53 (Homo sapiens) (P04637 whole entry, looked up): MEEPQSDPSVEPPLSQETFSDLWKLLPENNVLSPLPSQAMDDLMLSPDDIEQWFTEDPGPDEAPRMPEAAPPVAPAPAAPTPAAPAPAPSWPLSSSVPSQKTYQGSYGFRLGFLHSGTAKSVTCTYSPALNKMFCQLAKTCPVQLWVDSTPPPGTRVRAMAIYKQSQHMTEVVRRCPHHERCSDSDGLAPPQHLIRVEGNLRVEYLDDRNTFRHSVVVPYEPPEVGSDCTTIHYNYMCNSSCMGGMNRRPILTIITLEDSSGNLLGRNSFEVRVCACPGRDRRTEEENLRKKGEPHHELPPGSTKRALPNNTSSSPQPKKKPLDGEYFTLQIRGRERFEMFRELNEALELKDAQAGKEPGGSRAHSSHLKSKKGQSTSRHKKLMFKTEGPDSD
# Procedure, shortened: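 HepG2 cells transiently transfected with multiplexed cis-regulated reporter transcription units read endogenous TF activity. After 24 h compound exposure, reporter mRNA was quantified by RT-PCR, fluorescent labelling, HpaI digestion and capillary electrophoresis; bidirectional fits versus DMSO baseline.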
# [15] = BSK_3C_TissueFactor: BioMAP Diversity Plus: 3C Assay for Tissue Factor Biomarker Activity (AID 2282997); settings: BioMAP 3C HUVEC, tissue factor biomarker readout; actives raise or lower the signal
# Procedure, shortened: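 HUVEC were treated 24 h, then surface tissue factor measured by ELISA and fitted bidirectionally against DMSO. Parallel SRB total-protein staining assessed overt cytotoxicity at the same time point.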
# [16] = BSK_3C_uPAR: BioMAP Diversity Plus: 3C Assay for Urokinase-type plasminogen activator receptor (uPAR) Biomarker Activity (AID 2282998); settings: BioMAP 3C HUVEC, uPAR biomarker ELISA; actives raise or lower the signal
# Procedure, shortened: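 Endothelial primary cells of human umbilical vein origin received test chemical; 24 h later uPAR was assayed by ELISA. Fitting was bidirectional, DMSO as negative control.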
# [17] = BSK_3C_VCAM1: BioMAP Diversity Plus: 3C Assay for Vascular cell adhesion molecule 1 (VCAM1) Biomarker Activity (AID 2282999); settings: BioMAP 3C HUVEC, VCAM1 ELISA, cytokine-stimulated; actives raise or lower the signal
# Procedure, shortened: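 Human umbilical vein endothelial cells (3C system), biomarker read by ELISA 24 h after dosing; bidirectional fit against DMSO baseline. Cytotoxicity tracked by SRB total-protein staining in parallel cultures at biomarker time.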
# [18] = biological target: Estrogen-related receptor gamma (Homo sapiens) (UniProt P62508); assay: ATG_ERRg_TRANS: Attagene TRANS-FACTORIAL HepG2 Assay for human Estrogen-Related Receptor gamma (ERRg) (AID 2282977; active = hit-call score of the fitted dose curve at least 0.9, where 1 is the maximum;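 also: hits increase reporter signal over DMSO so potencies reflect activators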); settings: HepG2 Attagene TRANS reporter, ERRg transactivation
# Chain of Estrogen-related receptor gamma (Homo sapiens) (P62508 whole entry, looked up, the tested form may be a part): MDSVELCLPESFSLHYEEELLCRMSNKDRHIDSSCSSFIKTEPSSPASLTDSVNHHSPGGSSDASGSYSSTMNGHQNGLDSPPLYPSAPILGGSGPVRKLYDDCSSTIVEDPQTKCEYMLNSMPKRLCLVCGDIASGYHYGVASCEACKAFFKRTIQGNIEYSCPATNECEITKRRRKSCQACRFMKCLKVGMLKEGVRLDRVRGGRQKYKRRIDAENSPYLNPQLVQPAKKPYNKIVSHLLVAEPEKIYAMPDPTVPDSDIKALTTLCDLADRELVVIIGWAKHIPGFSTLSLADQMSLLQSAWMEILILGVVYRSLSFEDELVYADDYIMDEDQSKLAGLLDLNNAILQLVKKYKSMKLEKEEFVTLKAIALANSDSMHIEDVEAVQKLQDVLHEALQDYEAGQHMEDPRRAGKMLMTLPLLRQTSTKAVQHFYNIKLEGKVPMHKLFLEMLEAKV
# Procedure, shortened: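 Transfect HepG2 with multiple GAL4-UAS reporter transcription units; dose chemicals 24 h; isolate RNA, reverse-transcribe with oligo(dT), PCR-amplify, label with 6-FAM, digest with HpaI; size fragments by capillary electrophoresis. DMSO serves as negative control.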
# [19] = biological target: Hepatocyte nuclear factor 4-alpha (Homo sapiens) (UniProt P41235); assay: ATG_HNF4a_TRANS: Attagene TRANS-FACTORIAL HepG2 Assay for human Hepatocyte Nuclear Factor 4 alpha (HNF4a) (AID 2282982; active = hit-call score of the fitted dose curve at least 0.9, where 1 is the maximum); settings: HepG2 HNF4a transactivation reporter, mRNA readout
# Procedure, shortened: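 HepG2 cells transiently transfected with HNF4a-Gal4 chimera and GAL4-UAS reporter units, dosed for 24 h. Reporter mRNA measured by RT-PCR, fluorescent primer extension and capillary electrophoresis; gain-of-signal fitted relative to DMSO.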
# [20] = ATG_M_06_TRANS: Attagene TRANS-FACTORIAL HepG2 Assay for M06 Transcription Factor (Internal Marker) (AID 2282983; active = hit-call score of the fitted dose curve at least 0.9, where 1 is the maximum;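 also: reporter transcript level by RT-PCR then capillary electrophoresis fluorescence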); settings: HepG2 Attagene TRANS M06 internal marker reporter
# Procedure, shortened: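 HepG2 cells transiently transfected with GAL4-UAS multiple reporter units, dosed 24 h. Reporter RNA reverse-transcribed, PCR-amplified, 6-FAM-labeled, HpaI-digested and quantified by capillary electrophoresis; this internal-marker signal fitted upward relative to DMSO.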
smiles,measurement,setting,value
FC(F)(F)C(F)(F)C(F)(F)C(F)(F)C(F)(F)CCI,outcome,[1],inactive
same,outcome,[2],inactive
same,outcome,[3],inactive
same,outcome,[4],inactive
same,outcome,[5],inactive
same,outcome,[6],inactive
same,outcome,[7],inactive
same,outcome,[8],inactive
same,outcome,[9],inactive
same,outcome,[10],inactive
same,outcome,[11],inactive
same,AC50,[12],88.9 µM (active)
same,outcome,[13],inactive
same,outcome,[14],inactive
same,outcome,[15],inactive
same,outcome,[16],inactive
same,outcome,[17],inactive
Oc1ccc(Nc2ccccc2)cc1,outcome,[18],inactive
same,outcome,[2],inactive
same,outcome,[4],inactive
same,outcome,[19],inactive
same,outcome,[20],inactive
same,outcome,[6],inactive
same,outcome,[7],inactive
same,outcome,[8],inactive
same,outcome,[9],inactive
same,outcome,[10],inactive
same,outcome,[11],inactive
same,AC50,[12],43.9 µM (active)
same,outcome,[13],inactive
same,outcome,[14],inactive
same,outcome,[15],inactive
same,outcome,[16],inactive
same,AC50,[17],20 µM (active)
Cc1ccc(S(=O)(=O)OCC(F)(F)C(F)(F)C(F)(F)C(F)(F)C(F)(F)C(F)F)cc1,outcome,[1],inactive
same,outcome,[2],inactive
same,outcome,[3],inactive
same,outcome,[4],inactive
same,outcome,[20],inactive
same,outcome,[5],inactive
same,outcome,[6],inactive
same,outcome,[7],inactive
same,outcome,[8],inactive
same,outcome,[10],inactive
same,outcome,[11],inactive
same,outcome,[12],inactive
same,outcome,[13],inactive
same,outcome,[14],inactive
same,outcome,[15],inactive
same,outcome,[16],inactive
same,outcome,[17],inactive
OC[C@@H](O)[C@@H](O)[C@H](O)[C@@H](O)CO,outcome,[18],inactive
same,outcome,[20],inactive
same,outcome,[5],inactive
same,outcome,[6],inactive
same,outcome,[7],inactive
same,outcome,[8],inactive
same,outcome,[11],inactive
same,outcome,[12],inactive
same,outcome,[14],inactive
CC(CCl)OP(=O)(OC(C)CCl)OC(C)CCl (stereo not given),outcome,[1],inactive
same,outcome,[2],inactive
same,outcome,[3],inactive
same,outcome,[20],inactive
same,outcome,[6],inactive
same,outcome,[7],inactive
same,outcome,[8],inactive
same,outcome,[9],inactive
same,outcome,[10],inactive
same,outcome,[11],inactive
same,outcome,[12],inactive
same,outcome,[13],inactive
same,outcome,[14],inactive
same,outcome,[15],inactive
same,outcome,[16],inactive
same,outcome,[17],inactive
FC(F)(I)C(F)(F)C(F)(F)C(F)(F)I,outcome,[18],inactive
same,outcome,[3],inactive
same,outcome,[5],inactive
same,outcome,[6],inactive
same,outcome,[7],inactive
same,outcome,[8],inactive
same,outcome,[9],inactive
same,outcome,[11],inactive
same,AC50,[12],33.4 µM (active)
same,outcome,[14],inactive
same,AC50,[15],44.1 µM (active) and 42 µM (active) and 56.5 µM (active)
same,AC50,[16],51.2 µM (active) and 53.9 µM (active) and 47.1 µM (active)
same,AC50,[17],49.9 µM (active) and 48.3 µM (active) and 57.1 µM (active)
CN(C)Cc1ccccc1O,outcome,[1],inactive
same,outcome,[2],inactive
same,outcome,[3],inactive
same,outcome,[4],inactive
same,outcome,[20],inactive
same,outcome,[5],inactive
same,outcome,[6],inactive
same,outcome,[7],inactive
same,outcome,[8],inactive
same,outcome,[9],inactive
same,outcome,[12],inactive
same,AC50,[13],179 µM (active)
same,outcome,[14],inactive
OCCCC(F)(F)C(F)(F)C(F)(F)F,outcome,[1],inactive
same,outcome,[2],inactive
same,outcome,[3],inactive
same,outcome,[4],inactive
same,outcome,[20],inactive
same,outcome,[5],inactive
same,outcome,[6],inactive
same,outcome,[7],inactive
same,outcome,[8],inactive
same,outcome,[10],inactive
same,outcome,[11],inactive
same,outcome,[12],inactive
same,outcome,[13],inactive
same,outcome,[14],inactive
same,outcome,[15],inactive
same,outcome,[16],inactive
same,outcome,[17],inactive
